Assay results reported in PubChem BioAssay AID504583 (Broad Institute, 2011).
Measured potencies and affinities stand elsewhere. Results filed as inconclusive are left out. The source made the active and inactive calls.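 How the source made its calls: active means lowers substrate conversion with a fitted half-maximal potency at most ten times the top dose, in every run; inconclusive means runs disagree, or flat weak or poorly fitted curves; inactive means every run inactive, flat, weak or opposite direction.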

target: cAMP-dependent protein kinase catalytic subunit alpha (Homo sapiens) (UniProt P17612); test: inhibition of human PKA kinase activity – biochemical, Caliper mobility shift, dry powder samples, dose response (AID 504583); conditions: recombinant PKA, Caliper peptide phosphorylation % conversion; series mostly up to 10 µM; % substrate conversion (lower = inhibition): at the top concentration

% substrate conversion (lower = inhibition), inactive:
COc1cc(N2CCN(C)CC2)ccc1Nc1ncc2c(n1)N(C1CCCC1)C(C)CC(=O)N2C (centres undefined) 28.5%
CCOc1ccccc1C(=O)Nc1cc(Cl)ccc1O 34.3%
O=C(Nc1ccccc1-c1nc2ccccc2[nH]c1=O)c1cccs1 28.3%
COc1cc(C(=O)NC2CCN(C)CC2)ccc1Nc1ncc2c(n1)N(C1CCC(O)CC1)CCC(=O)N2C (centres undefined) 31.3%
COc1cc(N2CCC(N3CCN(C)CC3)CC2)ccc1Nc1ncc2c(n1)N(C1CCCC1)C(C)CC(=O)N2C (centres undefined) 26.4%
COc1cc(N2CCC(N3CCN(C)CC3)CC2)ccc1Nc1ncc2c(n1)N1CCC[C@H]1CC(=O)N2C 29.8%
CC(C)n1cnc2c(Nc3cccc(Cl)c3)nc(NCCO)nc21 29.7%
O=C(Nc1ccccc1-c1ccccc1)c1ccc(Br)o1 30.1%
CC(Oc1ccc2c(c1)c1ccnc3c4ccccc4c(=O)n2c13)C(=O)NCCN1CCOCC1 (centres undefined) 35.1%
COc1cc(N2CCC(O)CC2)ccc1Nc1ncc2c(n1)N1CCc3cccc(c31)C(=O)N2C 29.5%
COc1cc(N2CCN(C)CC2)ccc1Nc1ncc2c(n1)N1CCC[C@H]1CC(=O)N2C 30.5%
COc1cc(/C=C2\SC(N)=NC2=O)ccc1O 30.5%
CN1CCN(c2ccc(Nc3ncc4c(n3)N(C)c3ccccc3C(=O)N4C)cc2)CC1 27.9%
COc1cc(C(=O)N2CCC(N3CCN(C)CC3)CC2)ccc1Nc1ncc2c(n1)N(C)c1ccccc1C(=O)N2C 27.9%
COc1cc(/C=N/n2c(-c3ccccc3)n[nH]c2=S)ccc1O 31.8%
Oc1ccc(Nc2nc(-c3ccccc3O)nc3ccccc23)cc1 26.3%
CC(=O)N(C)c1ccc(N=Cc2c(O)ccc3ccccc23)cc1 32.2%
COc1cc(N2CCN(C)CC2)ccc1Nc1ncc2c(n1)N(C)c1sccc1C(=O)N2C 28.3%
COc1cc(/C=C2\SC(=Nc3ccccc3OC)NC2=O)ccc1O 23.2%
O=C1NC(=NCc2ccccc2)S/C1=C/c1ccc(O)cc1 27.7%
O=C1NCCCc2c1oc1ccc(O)cc21 27.7%
Cc1ncc(/C=C2\C(=O)Nc3ccccc32)[nH]1 26.6%
CCCn1c(NC(=O)c2cccc(S(=O)(=O)N3CCCC3)c2)nc2ccccc21 26.1%
COc1cc(N2CCN(C)CC2)ccc1Nc1ncc2c(n1)N(C)c1ccccc1C(=O)N2C 29.4%
